Source: PubChem BioAssay (National Center for Advancing Translational Sciences (NCATS))
Compounds with a hit are over-represented: about 1.4% of the library has one in this group of screens.
TCR activator: Activators of T cell receptors: qHTS campaign. primary human leukocytes, anti-CD3, IL-2 HTRF, 48 h. Potency, µM (titrated, usually from 9.22 µM), inactives show top-dose activation of IL-2 secretion, usual class: activators. 330,000 tested, under 10 active; also: % of control where 0% means no effect
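IL-2 release read by HTRF sandwich (Eu cryptate donor, d2 acceptor, 665 nm emission) after 48 hr exposure of primary human leukocytes to compound together with anti-CD3 beads in the absence of co-stimulatory signals.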
uPA generation: qHTS for Inhibitors of Cell Surface uPA Generation; 0.31% of 330,000 active; Potency, µM (series often up to 38.3 µM), for the others: at the highest dose activity change, negative = inhibition, hits mostly inhibitors; cell surface uPA generation assay, qHTS; active = well fitted inhibition curve with a large enough effect; inconclusive = small, poorly fitted or top-dose-only effect; inactive = no such curve, though single readings can be large or run the other way; tested in mouse RAW 264.7 cells; also: potency is read from the fitted curve at half-maximal effect; % is scaled to controls: 0 for no effect and ±100 for the full control effect; nearly all actives have a fitted effect of over 55% in size
BRCA1 expr act: qHTS Assay to Identify Small Molecule Activators of BRCA1 Expression; MCF7-BRCA1-FFLuc reporter, luminescence, 48 h; response scale: scaled: vehicle 0%, 10 µM genistein 100%; Potency, µM (titrated, usually from 46.1 µM), inactives show top-dose activation, usual class: activators; AID 624202, 2012; 1.1% of 380,000 active; also: potency is read from the fitted curve at half-maximal effect; nearly all actives have a fitted effect of over 80% in size
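48 h compound treatment of MCF7-BRCA1-FFLuc cells (phenol-red free MEM, 37 °C), then 15 min with luciferase substrate and luminescence imaging.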
p53 reactivator: qHTS assay for re-activators of p53 using a Luc reporter | H1299 p53-A138V BP100-luciferase reporter, luminescence, 24 h | Potency, µM (top dose mostly 92.2 µM), without a hit: at the top dose activity change, positive = activation, usual class: activators | 0.063% of 320,000 active; also: potency is read from the fitted curve at half-maximal effect; % of control where 0% means no effect; nearly all actives have a fitted effect of over 45% in size
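p53-null H1299 cells stably carrying temperature-sensitive p53-A138V and a BP100-luciferase reporter were pinned with compounds (4-point, 1:5 series) and held 24 hrs at 37 deg C. Luminescence was read 10 min after detection reagent.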
IL-2 act: qHTS of IL-2 Activators. AID 652025, 2013. IL-2 activation reporter assay, cell-based qHTS; stimulated with anti-CD3/CD4/CD28 beads; in transgenic mouse T cells. 0.065% of 360,000 active. activation, % (series mostly up to about 46 µM); in the data active = activation above about 50%; inconclusive = mostly about 30% to 49%; also: 0% is about no effect
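Unstimulated transgenic mouse T cells, 750 per well, received compound and, after 60 minutes, anti-CD3/anti-CD4 bead plus anti-CD28 stimulation. EGFP and DsRed were quantified after 18 hours.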
* hit, by the source's call; ? = inconclusive; nt = not tested or not shown; [ ] = remark or other dose. Unless noted, calls follow the shape of the dose curve; as a rule, active = well fitted curve in the direction sought with a large enough effect; inconclusive = small, poorly fitted or top-dose-only effect, or another doubt; inactive = no such curve, though single readings can be large; an effect the other way counts as inactive or inconclusive.

SMILES	TCR activator	uPA generation	BRCA1 expr act	p53 reactivator	IL-2 act
COc1ccc2cc(CCNC(=O)c3ccco3)c(=O)[nH]c2c1	1%	15%	102%	?	2
O=C(Cc1ccc(OCCc2ccccc2)cc1)NO	nt	nt	32%	nt	nt
COc1ccc(OC)c(C2CC(=O)Nc3c2c(=O)n(C)c2ncnn32)c1 (centres undefined)	nt	nt	2%	nt	nt
Cc1cc(C(C)C)n2c(nc3ccccc32)c1C#N	nt	nt	nt	-1%	nt
O=C(N/N=C/C(Cl)=C\c1ccccc1)c1cnccn1	4%	-12%	44%	13µM*	-2
Cn1ccnc1SCC(=O)c1ccc2ccccc2c1	10%	0%	6.3µM*	22%	3
O=C(N/N=C1\CCc2ccccc21)c1ccccc1Cl	8%[46.1 µM]	-8%	2µM*	?	-1
COc1cccc(N/C=C/c2onc(C)c2[N+](=O)[O-])c1	-5%	6%	4µM*	-2%	1
COc1ccc(-n2c(C)cc(/C=C3\SC(=O)NC3=O)c2C)cc1	4%	4%	11µM*	?	-3
COc1cc(/C=C/c2ccc3cccc(O)c3n2)ccc1O	6%	7%	11µM*	?	0
COc1ccc(CCn2c(=N)c(S(=O)(=O)c3ccc(C)cc3)cc3c(=O)n4ccccc4nc32)cc1	-2%	-5%	-9%	-3%	61*
CN(C(=O)OC(C)(C)C)c1ccc(-c2nc3ccccc3s2)cc1	-5%	2µM*	-66%	nt	-1
O=C(Nc1nc(-c2ccc(-c3ccccc3)cc2)cs1)C1=COCCO1	-3%[46.1 µM]	4%	-25%	11%	0
O=C(NNC(=O)c1cccs1)c1ccc(Br)cc1	4%	-4%	13µM*	13%	0
c1ccc(-c2ccc(-c3csnn3)cc2)cc1	2%	-1%	7.9µM*	16%	0
COc1ccc2c(c1)c1c(c(=O)n(-c3cc(Cl)ccc3C)c(=O)n1CC(=O)N1CCCC1)n2C	nt	nt	8%	nt	nt
Cc1ccc(N2CCN(S(=O)(=O)c3cc(Br)cc4c3N(C(=O)C3CC3)CC4)CC2C)cc1 (centres undefined)	nt	nt	9%	nt	nt
Cc1ncc(CO)c(/C=N/NC(=O)c2cc3c(s2)CCCC3)c1O	-6%	6.3µM*	-69%	13%	0
COC(C(=O)C(O)C(C)O)C1Cc2cc3cc(OC4CC(OC5CC(O)C(O)C(C)O5)C(O)C(C)O4)c(C)c(O)c3c(O)c2C(=O)C1OC1CC(OC2CC(OC3CC(C)(O)C(O)C(C)O3)C(O)C(C)O2)C(O)C(C)O1 (centres undefined)	nt	nt	-59%	nt	nt
O=C(CSc1nc2ccccc2s1)CSc1nc2ccccc2s1	-3%	9%	-2%	9%	1
Cc1ccc(N=C2NC(=O)/C(=C/c3cccn3C)S2)cc1	-5%	2.8µM*	3.5µM*	28%	-1
NC(=O)CSc1nnc(-c2ccc([N+](=O)[O-])cc2)o1	-2%	0%	60%	12%	3
CCN(Cc1ccccc1)C(=O)c1cnn(-c2ccc(F)cc2)c1-n1cccc1	nt	nt	-29%	nt	nt
Cc1cc(/C=C2\SC(=S)NC2=O)c(C)n1-c1cccc(O)c1	7%	-12%	2.8µM*	?	3
CCOc1ccc(-c2nnc(SCC(=O)NCc3ccc(Cl)cc3)o2)cc1	nt	nt	1%	nt	nt
SMILES	TCR activator	uPA generation	BRCA1 expr act	p53 reactivator	IL-2 act
CC1=C(C(=O)Nc2ccccc2)C(c2cccnc2)n2nc(SCc3ccccc3F)nc2N1 (centres undefined)	nt	nt	-11%	nt	nt
CC(C)(C)c1ccc(NC(=O)C2=CC=CN3CCS(=O)(=O)N=C23)cc1	1%	?	10µM*	?	0
CCOc1ccc(C(=O)NCCn2cc(SCC(=O)Nc3ccccc3)c3ccccc32)cc1	nt	nt	4%	nt	nt
COc1ccc2oc(=N)c(C(=O)Nc3ccccc3Cl)cc2c1	-3%	5%	4.5µM*	nt	-1
COc1ccc(-c2csc(NC(=O)COC(=O)C3=COCCO3)n2)cc1	-4%	-6%	5µM*	13%	0
O=C(O)c1cc(N/N=C/c2c[nH]c3ccccc23)ccc1Cl	8%	1%	3.2µM*	12%	0
CCn1cc(C(=O)NCc2ccc(Cl)cc2)c(=O)c2cc(S(=O)(=O)N(C)C3CCCCC3)ccc21	nt	nt	-48%	nt	nt
Cc1ccc(N/C=C/c2onc(C)c2[N+](=O)[O-])cc1	9%	3%	6.3µM*	15%	0
O=C(O)c1cc(N/N=C/c2ccc(-c3ccccc3)cc2)ccc1Cl	-4%	2%	?	?	2
CC(=O)Nc1nnc(COc2ccc(Cl)cc2)s1	8%	-1%	4.5µM*	5%	-1
CCC1CCCCN1C(=O)CSc1nnc(-c2cccc(Cl)c2)o1 (centres undefined)	7%	-4%	10µM*	15%	-3
Cn1nnnc1Sc1ncnc2scc(-c3cccc(Br)c3)c12	1%	8.9µM*	-67%	-15%	0
CCn1cc(C(=O)NCCc2ccc(OC)c(OC)c2)c(=O)c2cc(S(=O)(=O)N3CCc4ccccc4C3)ccc21	nt	nt	-31%	nt	nt
Nc1nn(-c2ccccc2)c(N)c1N=Nc1cccc(F)c1	-13%	1.4µM*	63%	?	2
COc1ccc(NC(=O)CCc2c(C)nc3c(-c4ccccc4)c(C)nn3c2C)cc1Cl	nt	nt	8%	nt	nt
COCCn1c(SCC(=O)c2ccc(F)cc2)nc2cc(C(=O)NC3CCCC3)ccc2c1=O	nt	nt	16%	nt	nt
CN(C)S(=O)(=O)Nc1ccc(-c2cn3ccsc3n2)cc1	nt	nt	11µM*	nt	nt
O=C(NC(=S)Nc1ccccc1)c1cccs1	4%	-10%	5.6µM*	?	0
CCOC(=O)c1c(Nc2ccc(O)cc2)nnc(-c2ccccc2)c1-c1ccccc1	nt	nt	-20%	nt	nt
CCOC(=O)c1cc(-c2ccc(C)cc2)n(CC(=O)Nc2ccccc2F)c1C	nt	nt	1%	nt	nt
Oc1cc(O)cc(-c2cc3ccc(O)cc3o2)c1	-1%	-7%	6%	nt	0
O=S(=O)(Nc1ccc(-c2nc3cccnc3s2)cc1)c1ccccc1F	-9%	-2%	10µM*	18%	-2
O=C(NNC(=O)c1cccs1)c1ccccc1	12%	17%	53%	3%	-2
Cc1ccc(NC(=O)c2cc3c([nH]c2=O)CC(C)(C)CC3=O)cc1	nt	nt	0%	nt	nt
O=C(N/N=C/c1sc2ccccc2c1O)c1ccccc1	1%[46.1 µM]	-9%	-80%	14µM*	11
CC(C)(C)CC(C)(C)NC(=O)Nc1cccc([N+](=O)[O-])c1	-1%	10µM*	-40%	2%	-1
CC(CCc1ccc(O)cc1)NCCc1ccc(O)c(O)c1 (centres undefined)	5%	7.9µM*	-7%	nt	2
